The values that follow come from PubChem BioAssay AID1212 (NMMLSC, 2008).

SMILES strings stand for the structures. A number with no mark means an inactive call. Calls of active or inactive are those of the source.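 How the source made its calls: active means blocks over 60% of fluorescent estradiol binding at 10 µM; inactive means the rest.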

What is called inhibition is the relative decrease from the control value, in per cent.

The assay deals with G-protein coupled estrogen receptor 1 (Homo sapiens) (UniProt Q99527). Briefly: GPR30 competitive binders vs fluorescent estrogen, primary screen, cell-based, Cos7 GPR30-GFP, flow cytometry, 10 µM (AID 1212). Particulars: fluorescent estrogen competition, at 10 µM; stronger effect = higher value.
With `CCCCc1cc(=O)oc2c(C)c(O)ccc12`, the result was inactive. Turning to `CCOc1ccc(NS(=O)(=O)c2ccc3c(c2)[C@H]2C=CC[C@H]2[C@@H](c2ccc([N+](=O)[O-])cc2)N3)cc1`, the inhibition is 55%. For the molecule `CC1(C)CC(=O)c2cn(-c3ccc(Cl)cc3)c(=N)c(C#N)c2C1`, the molecule was classed as inactive. For `CC(=O)c1ccc2c(c1)C1C=CCC1C(c1cccc([N+](=O)[O-])c1)N2` (configuration not stated), the inhibition is 64% (active). With `COc1cc2c(c([N+](=O)[O-])c1)NC(c1ccc(Br)cc1)C1CC=CC21` (configuration not stated), the outcome was inactive. Take `CCCCc1cc2c(=O)c(-c3ccccn3)coc2cc1O`: the inhibition is 3%. Turning to `CC(C)C1CC(CCNCc2ccc3c(c2)OCO3)(c2ccccc2)CCO1` (configuration not stated), the call was inactive. For `N#Cc1c2c(c(=O)n3c1[nH]c1ccccc13)CCCC2`, the inhibition is 15%. Take `CC(=O)c1ccc(N2Cc3ccccc3C2)cc1`: the result was inactive. `C=C1c2ccc(OC)cc2NC(=O)N1c1ccccc1`: the molecule was classed as inactive. On the same count and under the same terms, to `O=C(O)COc1cc2oc(=O)c3c(c2cc1Cl)CCCC3` belongs “inactive”; to `CC1(C)CC(=O)C=C(NC2CC(C)(C)NC(C)(C)C2)C1`, “inactive”; to `CC1(C)Cc2[nH]c3ccccc3c2C(C)(C)N1`, “inactive”.

With `O=c1oc2c(CN3CCCC3)c(O)ccc2c2c1CCC2`, the result was inactive. On the same count and under the same terms, to `CC(C)COc1ccc2c(c1)c1c3n2CCNC3CCC1` (configuration not stated) belongs “inactive”.

For `CCOc1ccc(NS(=O)(=O)c2ccc3c(c2)[C@H]2C=CC[C@H]2[C@@H](c2ccc(C(=O)O)cc2)N3)cc1`, the inhibition was 100% (active). For the molecule `Cc1cc(C(C)CO)cc(C(C)(C)C)c1O` (configuration not stated), the molecule was called inactive. Same read-out and setting: with `Cc1oc2ccc(OCC#N)cc2c1C(=O)OC(C)C` the entry was “inactive”. In the case of `COc1cc([C@@H]2Nc3ccc(S(=O)(=O)Nc4ccccc4F)cc3[C@@H]3C=CC[C@@H]32)cc(OC)c1OC`, the inhibition is 17%. With `CCOc1cc2c(cc1OCC)C(C1CCCCC1)NCC2` (configuration not stated), the molecule was classed as inactive. For the molecule `COc1cc([N+](=O)[O-])cc2c1NC(c1ccc(Cl)cc1)C1CC=CC21` (configuration not stated), the inhibition is 9%.

Turning to `CC1CCCC(C)N1Cc1c(O)ccc2c3c(c(=O)oc12)CCC3` (configuration not stated), the inhibition was 23%. Still for that read-out and setting: to `CCOC(=O)c1c(N)sc2c1CC(C)(C)NC2(C)C` belongs 10%; to `COc1cc([N+](=O)[O-])cc2c1N[C@@H](c1ccc(C(=O)O)cc1)[C@H]1CC=C[C@@H]21`, 91% (active); to `CCCCOc1cc(OCCCC)c2c3c(c(=O)oc2c1)CCCC3`, 34%.

Consider `O=C(O)c1ccc([N+](=O)[O-])c2c1NC(c1ccccc1)C1CC=CC21` (configuration not stated), for which the inhibition is 100% (active). As for `CCCCCCc1cc2c3c(c(=O)oc2cc1OCC(=O)O)CCCC3`, the call was inactive.
